Source: PubChem BioAssay (NCATS)
Results filed as inconclusive are left out. Unmarked numbers belong to inactive results. The source made the active and inactive calls. Calls come from the whole dose curve; as a rule, active = well fitted inhibition curve with a large enough effect; inconclusive = small, poorly fitted or top-dose-only effect; inactive = flat fitted curve, though single readings scatter.

Tested on: MCC-26
Test: qHTS assay to identify novel small-molecules to repurpose for Merkel cell carcinoma treatment (AID 1296009); note: nearly all actives have a fitted effect of over 60% in size
Conditions: MCC and control cell lines, CellTiter-Glo viability, 72 h; series mostly up to 46 µM; activity change, negative = cytotoxicity: at the top concentration
Description: MCC is a rare and aggressive neuroendocrine skin cancer with limited treatment options. Approximately 80% of MCCs have the Merkel cell polyomavirus (MCPyV) DNA integrated into the host genome (virus-positive: VP-MCC) and viral oncogenes drive oncogenesis. The remaining MCCs are virus-negative (VN-MCC) and are caused by UV mutagenesis. To identify novel treatments for VP-MCC and/or VN-MCC we screened three VP-MCC cell lines (WAGA, MKL-1, MKL-2), three VN-MCC cell lines (MCC-13, MCC-26, UISO), and four immortalized, non-transformed control cell lines (HaCaT, HEK293T, CRL7250, NIH-3T3) against ~2,400 compounds in the NCGC Pharmaceutical Collection (NPC) and ~1,900 compounds in the Mechanism Interrogation PlatE (MiPE). Using cell viability as a readout (CellTiter-Glo assay) we found both overlapping and distinct drugs that can be repurposed for the treatment of VP-MCC and VN-MCC.
A high-throughput screen was conducted in 1536-well white flat bottom plates (Corning) on a Kalypsys robotic system. Cell lines WAGA, MKL-1, MKL-2, MCC-13, MCC-26, UISO, HaCaT, HEK293T, CRL7250, and NIH-3T3 were screened against 2 small molecule annotated drug libraries NPC and MIPE in dose response (8 and 11 pt. respectively) measuring cell viability after 72 hours of incubation. […] A 1,536 pintool (Kalypsys) was used to transfer 23 nL of compound in DMSO to the 1,536-well assay plates. After 72 hr incubation at 37 degree celsius, 2.5 uL of CellTiter-Glo (Promega) was dispensed into each well using a BiorapTR. Plates were incubated at room temperature for 10 min, transferred to a ViewLux (PerkinElmer) and the luminescence was recorded using an exposure time of 2 seconds. Relative luminescence units (RLUs) were normalized to in-plate controls (no cells as a positive (cytotoxicity) control, DMSO as negative control) and the normalized data was processed using NCATS in-house software.
% is set by controls: 0 for no effect and ±100 for the full control effect; potency is the fitted concentration of half-maximal effect.

SMILES | Potency | activity change, negative = cytotoxicity
CNC(=O)CN1CCC(Oc2cc3c(Nc4cccc(Cl)c4F)ncnc3cc2OC)CC1 | 2.64 µM (active) | 
O=C(c1cncc(Br)c1)N1CCC(N2CCCC2)CC1 |  | 2.61%
Nc1ncnc2c1c(-c1cnc3[nH]ccc3c1)nn2C1CCCC1 | 10.5 µM (active) | 
NC(=O)Nc1cc(-c2cccc(F)c2)sc1C(=O)N[C@H]1CCCNC1 | 11.8 µM (active) | 
C=CC(=O)Nc1cccc(Oc2nc(Nc3ccc(N4CCN(C)CC4)cc3OC)ncc2Cl)c1 | 11.8 µM (active) | 
CCCCN1CCC(CNC(=O)c2c3n(c4ccccc24)CCCO3)CC1 |  | -0.376%
COc1cc2c(Oc3ccc(-c4cnc(Nc5ccc(F)cc5)n(C)c4=O)cc3F)ccnc2cc1OCCCN1CCOCC1 | 7.43 µM (active) | 
COC(=O)C[C@](O)(CCCC(C)(C)O)C(=O)O[C@@H]1C(OC)=C[C@]23CCCN2CCc2cc4c(cc2[C@H]13)OCO4 |  | 6.41%
O=C1CCC[C@@H]2[C@H]3CCC[N+]4([O-])CCC[C@@H](CN12)[C@@H]34 (stereo not given in full) |  | 6.97%
COc1cc2c(Oc3ccc(NC(=O)C4(C(=O)Nc5ccc(F)cc5)CC4)cc3F)ccnc2cc1OCCCN1CCOCC1 | 4.69 µM (active) | 
Nc1cccc(-c2cc3c(Oc4cccc(O)c4)ncnc3[nH]2)c1 | 18.7 µM (active) | 
CC(C)C[C@H](NC(=O)CNC(=O)c1cc(Cl)ccc1Cl)B(O)O | 0.526 µM (active) | 
O=C(O)c1ccc2c(c1)nc(Nc1cccc(Cl)c1)c1ccncc12 |  | -4.53%
COC(=O)Nc1ccc(-c2nc(N3CCOCC3)c3cnn(C4CCN(Cc5cccnc5)CC4)c3n2)cc1 | 8.33 µM (active) | 
CN(C1CCc2c(c3ccccc3n2CC(=O)O)C1)S(=O)(=O)c1ccc(F)cc1 (stereo not given) |  | -1.43%
Cn1cc(-c2ccncc2)c(-c2ccc(OCc3ccc4ccccc4n3)cc2)n1 |  | -11.2%
CC(C)Nc1cc(C(F)(F)F)cc2nc(NC(=O)c3cccnc3)nn12 |  | -7.57%
CC(C)c1cnn2c(NCc3ccccc3)cc(N[C@@H](CO)[C@H](O)CO)nc12 | 0.743 µM (active) | 
CCN(CC)CCCCNc1ncc2cc(-c3cc(OC)cc(OC)c3)c(NC(=O)NC(C)(C)C)nc2n1 |  | -7.93%
COc1ccc(-n2nc(C(N)=O)c3c2C(=O)N(c2ccc(N4CCCCC4=O)cc2)CC3)cc1 |  | -3.39%

SMILES | Potency | activity change, negative = cytotoxicity
C#Cc1cccc(Nc2ncnc3cc(OC)c(OCCCCCCC(=O)NO)cc23)c1 | 10.5 µM (active) | 
Cc1ccc(C(=O)Nc2cccc(C(F)(F)F)c2)cc1-c1ccc2nc(NCCN3CCOCC3)ncc2c1 | 18.7 µM (active) | 
CC(NCc1ccc2c(c1)nc(NC(=O)c1ccc(-c3cn[nH]c3)s1)n2CC(C)(C)O)C(C)(C)C (stereo not given) | 1.48 µM (active) | 
O=C(NCCS(=O)(=O)c1ccc(C(F)(F)F)cn1)c1ccc(Cl)cc1 |  | -19.6%
COc1cc2c(Nc3ccc(NC(=O)c4ccccc4)cc3)ncnc2cc1OCCCN1CCOCC1 |  | -11.9%
CCOC(=O)C1=C(C)NC2=C(C(=O)CC(C)(C)C2)C1c1ccc(-c2ccccc2)cc1 (stereo not given) |  | -4.1%
CC(=O)Nc1sc2c(c1-c1nc3ccccc3s1)CNC2 |  | -20.1%
Cc1c(C)n(Cc2ccc(-c3ccccc3C(=O)O)cc2)c2ccc(C(=O)N[C@@H](C)c3ccc([N+](=O)[O-])cc3)cc12 |  | -11.8%
COc1ccc(C=Cc2cc(OC)c(OC)c(OC)c2)cc1O |  | -50.4%
CCOc1ccccc1OCCNC(C)Cc1ccc(OC)c(S(N)(=O)=O)c1 (stereo not given) |  | 0.729%
COc1cccc2nc(-c3cccs3)nc(NN3C(=O)C=C(C)C3=O)c12 |  | -14%
Clc1cccc(-n2nnnc2NCc2ccccc2Oc2ccccn2)c1Cl |  | -5.22%
CN1CCN(Cc2ccc(NC(=O)Nc3ccc(Oc4cc(NC(=O)C5CC5)ncn4)cc3)cc2C(F)(F)F)CC1 | 1.18 µM (active) | 
CC=C1NC(=O)[C@H]2CSSCCC=C[C@H](CC(=O)N[C@H](C(C)C)C(=O)N2)OC(=O)[C@H](C(C)C)NC1=O | 0.0662 µM (active) | 
CC(=O)c1c(C)c2cnc(Nc3ccc(N4CCNCC4)cn3)nc2n(C2CCCC2)c1=O |  | -2.76%
CCCNC(=O)Nc1ccc(Oc2ncnc3cc(OC)c(OC)cc23)cc1Cl |  | -8.74%
Cn1c(CNc2ccc(C(=N)N)cc2)nc2cc(C(=O)N(CCC(=O)O)c3ccccn3)ccc21 |  | -1.89% [at 16.1 µM]
CN(C)Cc1c(C(=O)NCCOc2ccc(C(=O)NO)cc2)oc2ccccc12 | 7.43 µM (active) | 
O=C(Cc1ccc(-c2ccc(OCCN3CCOCC3)cc2)cn1)NCc1ccccc1 | 0.0935 µM (active) | 
Nc1cc(C(F)(F)F)c(-c2cc(N3CCOCC3)nc(N3CCOCC3)n2)cn1 | 2.35 µM (active) | 
